From PubChem BioAssay (NCI)
This is part of a sample that, as a whole, favours compounds with a hit. Of some 79,000 tested, about 15% had one in any assay. Active and inactive are the calls of the source. Cut-off read from the data, not from the text of the source: active = growth inhibition above about 70%; inactive = the rest.

Assays:
[1] = NCI Yeast Anticancer Drug Screen. Data for the rad50 strain (AID 155);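 note: 0% = growth of vehicle-only cultures of the same strain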; details: S. cerevisiae rad50 strain growth inhibition, stronger effect = higher value; at 50.0 µM unless noted
In short: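 Vehicle-treated cultures provide the reference for the growth inhibition reported for compound-exposed, repair-deficient yeast.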

[2] = NCI Yeast Anticancer Drug Screen. Data for the mec2-1 strain (AID 157); details: S. cerevisiae mec2-1 strain, stronger effect = higher value; at 50.0 µM unless noted
In short: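 Yeast mec2-1 mutant treated with compound. Readout: growth inhibition vs vehicle controls.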

[3] = NCI Yeast Anticancer Drug Screen. Data for the sgs1 mgt1 strain (AID 161);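 note: 0% = growth of cultures given vehicle only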; details: S. cerevisiae sgs1 mgt1 strain, stronger effect = higher value; at 50.0 µM unless noted
In short: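 Test agents were incubated with a DNA-repair-mutant yeast strain. Growth was then read and compared against vehicle-treated controls.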

[4] = NCI Yeast Anticancer Drug Screen. Data for the cln2 rad14 strain (AID 165);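 note: 0% = growth equal to vehicle treated cultures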; details: S. cerevisiae cln2 rad14 strain, stronger effect = higher value; at 50.0 µM unless noted
In short: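 cln2 rad14 yeast strain; compound exposure; growth inhibition read vs vehicle controls.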

[5] = NCI Yeast Anticancer Drug Screen. Data for the bub3 strain (AID 167); details: S. cerevisiae bub3 mutant strain, stronger effect = higher value; at 50.0 µM unless noted
In short: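 Mutant yeast screening strain plus compound; vehicle-treated cultures serve as the 0% inhibition reference.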

[6] = NCI Yeast Anticancer Drug Screen. Data for the mlh1 rad18 strain (AID 175); details: S. cerevisiae mlh1 rad18 strain growth inhibition, stronger effect = higher value; at 50.0 µM unless noted
In short: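 Yeast w/ defined DNA-repair lesions; compound exposure; growth vs vehicle controls → % inhibition.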

Measured: growth inhibition

CCN(CC)CCCCCCNc1cc(OC)c(OC)c2c(C)ccnc12
inactive: [1] 23.6% | [2] 18.1% | [3] 5.6% | [4] -14.4% | [5] -1.8% | [6] 28.2%

Cc1ccc([N+](=O)[O-])cc1NC(=O)Sc1ccc(C(C)(C)C)cc1C
inactive: [1] 5.2% | [2] 6.9% | [3] 4.65% | [4] -11.4% | [5] 3.4% | [6] 8.8%

COc1ccccc1CN1CCCN(Cc2ccccc2OC)C1c1cccc(F)c1
inactive: [1] 0.75% | [2] 9.9% | [3] 0.65% | [4] 16.4% | [5] 6.65% | [6] 17.8%

O=C(Cc1ccc(CC(=O)NCCCCc2ccccc2)cc1)NCCCCc1ccccc1
inactive: [1] 0.75% | [2] -3.25% | [3] -14.9% | [4] -8.85% | [5] -7.9% | [6] 13.1%

O=C(Cn1c(=O)ccn(C2OC(CO)C(O)C2F)c1=O)c1ccc(F)cc1 (stereo not drawn)
inactive: [1] -2.5% | [2] 0.3% | [3] -30.9% | [4] -48.8% | [5] 0.6% | [6] 3.1%

O=C(O)/C=C1\NC(=O)NC1=O
inactive: [1] 16.1% | [2] -5.1% | [3] 11.8% | [4] 6.1% | [5] 5.75% | [6] 33%

O=c1c2cccnc2nc2ccc3c[nH][nH]c3c12
inactive: [1] -23.8% | [2] -24.6% | [3] -0.55% | [4] -14.6% | [5] -18.3% | [6] 8.65%

CC(C(C#N)C(N)=O)C(C#N)C(N)=O (stereo not drawn)
inactive: [1] 10.2% | [2] 12.4% | [3] 5.5% | [4] -4.4% | [5] -23.9% | [6] 14.7%

Cc1ccc(/C=C/C(=O)C(C)CN(C)C)cc1C (stereo not drawn)
inactive: [1] -1% | [2] -15.4% | [3] 26.1% | [4] 0.95% | [5] 0.3% | [6] 9.65%

OCC(O)COc1ccc(Cl)cc1 (stereo not drawn)
inactive: [1] -5% | [2] -12.8% | [3] -1.25% | [4] 2.05% | [5] 6.4% | [6] 9%

CCOC(=O)/C=C/CCC(C)(C)COC(C)=O
inactive: [1] -10.1% | [2] -1.4% | [3] -36.9% | [4] -49.8% | [5] 0.05% | [6] -31.9%

CCOP(=O)(C/C(=N/NC(C)(C)C)C(=O)Nc1nc2ccc(C)cc2s1)OCC
inactive: [1] -14% | [2] 3.7% | [3] -26.1% | [4] -30.4% | [5] -0.5% | [6] -18.6%

CN(C)Cc1ccccc1
inactive: [1] 28.8% | [2] 15.8% | [3] 14.8% | [4] -58% | [5] 11.1% | [6] 17.6%

O=S1(=O)CCC(c2ccccc2)C1 (stereo not drawn)
inactive: [1] 2.3% | [2] -10.7% | [3] -13.8% | [4] 0.45% | [5] -12.3% | [6] -7.15%

COc1ccc2nc3cc([N+](=O)[O-])ccc3c(NCCCN(C)C)c2c1
inactive: [1] 7.05% | [2] -1.9% | [3] 45.4% | [4] 20.9% | [5] 8.25% | [6] 5.4%

NC(N)=NS(=O)(=O)c1ccc(NCc2c3ccccc3nc3ccccc23)cc1
inactive: [1] 41.2% | [2] 26.9% | [3] 38.4% | [4] 6.75% | [5] 46.5% | [6] 38.1%

CC(C)N(C(C)C)S(C)(=O)=O
inactive: [1] -0.3% | [2] -0.5% | [3] -3.9% | [4] -17.8% | [5] 10.3% | [6] 3.1%

CCCCC1(N=[N+]=[N-])C(=O)C2C=CC=C3c4ccccc4N(C1=O)C32 (stereo not drawn)
inactive: [1] -1.15% | [2] -11.2% | [3] -5.8% | [4] -43.2% | [5] 34.7% | [6] 2.85%

CCCOC(=O)N(C)c1ccccc1
inactive: [1] 17.8% | [2] -10.3% | [3] 2.95% | [4] -32.3% | [5] -22.6% | [6] -2.1%

COc1ccc(CCNS(=O)(=O)c2c(C)c(C)c(C)c(C)c2C)cc1OC
inactive: [1] -2.2% | [2] -20.6% | [3] 5.1% | [4] 21.1% | [5] 21.2% | [6] 6.8%

COc1ccc(-c2sc(C)nc2O)cc1
inactive: [1] 7.75% | [2] 2.35% | [3] 0.3% | [4] -20.8% | [5] -15.5% | [6] 7.2%

Cc1c(C)c(C(=O)Cc2ccccc2)c(C)c(C(=O)Cc2ccccc2)c1C
inactive: [1] 19.6% | [2] -1.8% | [3] -15.3% | [4] 12.3% | [5] 5.55% | [6] 0.65%

C/C(=N\NS(=O)(=O)c1ccc(C)cc1)c1cccs1
inactive: [1] -3.9% | [2] 7.1% | [3] 6.4% | [4] 4.2% | [5] 10.2% | [6] 12.6%

Oc1cc2c(cc1C(Nc1ncccn1)c1ccc3c(c1)OCO3)OCO2 (stereo not drawn)
inactive: [1] -0.4% | [2] 6.8% | [3] 12.8% | [4] -16.3% | [5] 19.4% | [6] 15.3%

Cc1ccc(NP(=O)(Nc2ccc(C)cc2)c2ccc([N+](=O)[O-])cc2)cc1
active: [1] 93.2% | [2] 94.2% | [3] 92.7% | [4] 92.1% | [5] 85.3% | [6] 95.6%

CC1=Nc2ccccc2SC2(C1)C(C1COC(C)(C)O1)OC1OC(C)(C)OC12 (stereo not drawn)
inactive: [1] 7.4% | [2] 11.1% | [3] 21.1% | [4] 21.4% | [5] -9.55% | [6] 12.8%

S=c1sc2c(s1)SCCCCSCCCCSc1sc(=S)sc1SCCCCSCCCCS2
inactive: [1] 13.3% | [2] 8.6% | [3] 1.1% | [4] 16.1% | [5] 6.75% | [6] -29.4%

Oc1ccc(C(Cc2ccccc2)NCc2ccccc2)cc1 (stereo not drawn)
inactive: [1] -8.15% | [2] 14.6% | [3] 15.7% | [4] -12.6% | [5] 5.25% | [6] 17.9%

COc1ccc(NS(=O)c2ccccc2)cc1 (stereo not drawn)
inactive: [1] 10.1% | [2] 1.2% | [3] 3.1% | [4] 6.65% | [5] -2.5% | [6] 7.65%

O=[N+]([O-])c1cc(Cl)ccc1S(=O)(=O)N1CCCc2cc(Cl)ccc21
inactive: [1] 66.2% | [2] 51.8% | [3] 64.8% | [4] 62.1% | [5] 63.6% | [6] 62%

S=C(NC1CCCCC1)SSSC(=S)NC1CCCCC1
inactive: [1] -6.7% | [2] -4.65% | [3] -8.05% | [4] 15.2% | [5] -17.4% | [6] 6.8%

Cc1ccc(S(=O)(=O)OC2CCSCC2)cc1
inactive: [1] -5.25% | [2] -10.3% | [3] 7.7% | [4] -11.9% | [5] 7.05% | [6] -4.8%

CCOC(=O)C(C)NC(=O)NC12CC3CC(CC(F)(C3)C1)C2 (stereo not drawn)
inactive: [1] 31.3% | [2] 10.6% | [3] 3.1% | [4] 6.35% | [5] 8.45% | [6] -0.2%

CCCCCCCCOC(=O)Nc1ccc(S(=O)(=O)NC2CCCCC2)cc1
inactive: [1] 7.05% | [2] -2.9% | [3] 14.1% | [4] 37.8% | [5] 10.8% | [6] 20.6%

COc1ccc2c(c1OC(C)=O)-c1cc(OC(C)=O)cc3c1C(C2)N(C(=O)CBr)CC3 (stereo not drawn)
inactive: [1] 62% | [2] 54.2% | [4] 36% | [5] 20.5% | [6] 59.4%
active: [3] 70.2%

CNC(=S)NCOCCOC(C)=O
inactive: [1] 6.75% | [2] 22.1% | [3] 15.2% | [4] -26.9% | [5] 0.75% | [6] 3.45%

O=C(Nc1cccc2ccccc12)c1ccc(Cl)cc1Cl
inactive: [1] 4.15% | [2] 14.9% | [3] 21.5% | [4] 1.35% | [5] 8.55% | [6] 4.65%

Cc1ccc2[nH]c(C(=O)O)cc2c1
inactive: [1] 31.1% | [2] -6.8% | [3] 10.8% | [4] 10.3% | [5] 9% | [6] 28.1%
